Results: paper PMC7862700, “An all-to-all approach to the identification of sequence-specific readers for epigenetic DNA modifications on cytosine”

Legend:
Assay in all cases: DAPPL (digital affinity profiling via proximity ligation, sequencing); 10 mM Tris-HCl pH 7.5, 50 mM NaCl, 1 mM DTT, 4% glycerol, room temperature, 30 min; GST-TFs on glutathione beads, 16-mer random dsDNA library, 0.1% formaldehyde crosslink after washing; high values mean tight binding
FEV = biological target: T1, FEV (Homo sapiens, UniProt Q99581 1-238); conditions: protein: recombinant; tags: N-terminal GST; dsDNA, one strand shown
T1 sequence: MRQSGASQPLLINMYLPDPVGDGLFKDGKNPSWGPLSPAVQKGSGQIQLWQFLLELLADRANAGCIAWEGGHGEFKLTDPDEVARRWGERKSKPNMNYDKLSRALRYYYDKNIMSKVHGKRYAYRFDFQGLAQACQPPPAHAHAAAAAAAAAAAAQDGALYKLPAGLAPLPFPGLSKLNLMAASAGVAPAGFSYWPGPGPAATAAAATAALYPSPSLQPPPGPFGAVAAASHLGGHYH
In short: (§1)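 Human transcription factors fused to GST were expressed in yeast, captured on glutathione beads, given DNA barcodes and pooled with a GST-only negative control. Pools were incubated with 200 nmole of a 16-mer random double-stranded DNA library in Tris/NaCl/DTT/glycerol buffer at room temperature for 30 min. They were then washed, crosslinked with 0.1% formaldehyde, proximity-ligated (BsaI/T4 ligase, 1 h, 37 °C), PCR-amplified and sequenced on an Illumina NextSeq500. Binding signal is each 6-mer's read frequency for a factor divided by its frequency for the GST control.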

ETV5 = ETV5 (Homo sapiens, UniProt P41161 1-510); conditions: protein: recombinant; tags: N-terminal GST; dsDNA, one strand shown
In short: as §1

HSF1 = HSF1 (Homo sapiens, UniProt Q00613 1-529); conditions: protein: recombinant; tags: N-terminal GST; chain copies: 3; dsDNA, one strand shown
In short: as §1

SPIC = biological target: T2, SPIC (Homo sapiens, UniProt Q8N5J4 1-248); conditions: protein: recombinant; tags: N-terminal GST; dsDNA, one strand shown
T2 sequence: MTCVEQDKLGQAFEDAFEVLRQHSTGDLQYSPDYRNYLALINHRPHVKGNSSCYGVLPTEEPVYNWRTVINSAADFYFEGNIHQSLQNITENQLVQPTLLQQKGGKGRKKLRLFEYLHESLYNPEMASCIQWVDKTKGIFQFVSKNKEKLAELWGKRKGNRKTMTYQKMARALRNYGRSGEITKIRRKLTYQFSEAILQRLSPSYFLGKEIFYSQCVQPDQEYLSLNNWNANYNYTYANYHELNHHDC
In short: as §1

ELF4 = ELF4 (Homo sapiens, UniProt Q99607 1-663); conditions: protein: recombinant; tags: N-terminal GST; dsDNA, one strand shown
In short: as §1

ELK4 = biological target: T3, ELK4 (Homo sapiens, UniProt P28324-2 1-405); conditions: protein: recombinant; tags: N-terminal GST; dsDNA, one strand shown
T3 sequence: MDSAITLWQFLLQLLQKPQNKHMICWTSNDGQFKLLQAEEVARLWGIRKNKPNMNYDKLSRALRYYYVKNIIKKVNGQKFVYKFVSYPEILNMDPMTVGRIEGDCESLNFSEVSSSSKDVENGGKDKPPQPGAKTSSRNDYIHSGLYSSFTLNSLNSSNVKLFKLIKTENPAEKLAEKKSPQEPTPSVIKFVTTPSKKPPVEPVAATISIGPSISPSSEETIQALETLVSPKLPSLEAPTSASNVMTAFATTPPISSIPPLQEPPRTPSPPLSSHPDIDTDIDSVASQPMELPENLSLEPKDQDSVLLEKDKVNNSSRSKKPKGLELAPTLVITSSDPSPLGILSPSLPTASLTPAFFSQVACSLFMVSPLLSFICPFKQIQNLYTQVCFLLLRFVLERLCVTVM
In short: as §1

ETV2 = biological target: T4, ETV2 (Homo sapiens, UniProt O00321 1-342); conditions: protein: recombinant; tags: N-terminal GST; dsDNA, one strand shown
T4 sequence: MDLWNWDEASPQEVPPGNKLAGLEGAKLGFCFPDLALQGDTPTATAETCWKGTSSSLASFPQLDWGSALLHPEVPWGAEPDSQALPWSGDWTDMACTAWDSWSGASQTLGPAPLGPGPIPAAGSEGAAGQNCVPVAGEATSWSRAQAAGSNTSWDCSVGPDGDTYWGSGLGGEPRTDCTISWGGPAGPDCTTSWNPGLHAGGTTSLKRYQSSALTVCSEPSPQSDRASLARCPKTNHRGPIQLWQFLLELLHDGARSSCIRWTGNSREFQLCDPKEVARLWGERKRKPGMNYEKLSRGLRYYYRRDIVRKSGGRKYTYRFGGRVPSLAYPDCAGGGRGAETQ
In short: as §1

ELF3 = biological target: T5, ELF3 (Homo sapiens, UniProt P78545 1-371); conditions: protein: recombinant; tags: N-terminal GST; dsDNA, one strand shown
T5 sequence: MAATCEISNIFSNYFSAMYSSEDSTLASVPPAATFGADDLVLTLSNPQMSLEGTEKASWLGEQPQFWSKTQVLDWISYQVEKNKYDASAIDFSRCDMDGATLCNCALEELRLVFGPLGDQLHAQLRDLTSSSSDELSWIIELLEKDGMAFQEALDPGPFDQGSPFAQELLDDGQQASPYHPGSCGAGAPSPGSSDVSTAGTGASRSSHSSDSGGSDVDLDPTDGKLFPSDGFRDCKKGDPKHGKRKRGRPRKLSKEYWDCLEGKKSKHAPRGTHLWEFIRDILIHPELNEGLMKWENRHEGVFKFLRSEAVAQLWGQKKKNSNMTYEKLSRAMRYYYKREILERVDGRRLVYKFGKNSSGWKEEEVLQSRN
In short: as §1

CRX = CRX (Homo sapiens, UniProt O43186 1-299); conditions: protein: recombinant; tags: N-terminal GST; dsDNA, one strand shown
In short: as §1

ETV1 = ETV1 (Homo sapiens, UniProt P50549 1-477); conditions: protein: recombinant; tags: N-terminal GST; dsDNA, one strand shown
In short: as §1

ERF = biological target: T6, ERF (Homo sapiens, UniProt P50548 1-548); conditions: protein: recombinant; tags: N-terminal GST; dsDNA, one strand shown
T6 sequence: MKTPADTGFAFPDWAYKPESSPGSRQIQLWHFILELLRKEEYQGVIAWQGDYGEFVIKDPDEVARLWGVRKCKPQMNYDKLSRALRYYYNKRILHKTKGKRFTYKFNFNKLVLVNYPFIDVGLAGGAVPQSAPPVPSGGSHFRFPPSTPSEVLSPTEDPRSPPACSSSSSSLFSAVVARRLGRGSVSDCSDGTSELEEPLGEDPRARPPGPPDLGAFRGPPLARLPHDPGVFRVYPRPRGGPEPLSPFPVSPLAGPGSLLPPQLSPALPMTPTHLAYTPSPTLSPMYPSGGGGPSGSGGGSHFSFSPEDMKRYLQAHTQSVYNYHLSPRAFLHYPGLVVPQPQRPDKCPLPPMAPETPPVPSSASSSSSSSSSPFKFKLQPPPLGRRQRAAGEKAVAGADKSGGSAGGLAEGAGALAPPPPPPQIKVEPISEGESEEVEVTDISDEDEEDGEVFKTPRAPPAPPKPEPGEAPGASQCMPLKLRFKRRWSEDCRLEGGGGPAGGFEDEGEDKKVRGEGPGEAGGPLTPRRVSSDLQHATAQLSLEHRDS
In short: as §1

ETV3L = biological target: T7, ETV3L (Homo sapiens, UniProt Q6ZN32 1-361); conditions: protein: recombinant; tags: N-terminal GST; dsDNA, one strand shown
T7 sequence: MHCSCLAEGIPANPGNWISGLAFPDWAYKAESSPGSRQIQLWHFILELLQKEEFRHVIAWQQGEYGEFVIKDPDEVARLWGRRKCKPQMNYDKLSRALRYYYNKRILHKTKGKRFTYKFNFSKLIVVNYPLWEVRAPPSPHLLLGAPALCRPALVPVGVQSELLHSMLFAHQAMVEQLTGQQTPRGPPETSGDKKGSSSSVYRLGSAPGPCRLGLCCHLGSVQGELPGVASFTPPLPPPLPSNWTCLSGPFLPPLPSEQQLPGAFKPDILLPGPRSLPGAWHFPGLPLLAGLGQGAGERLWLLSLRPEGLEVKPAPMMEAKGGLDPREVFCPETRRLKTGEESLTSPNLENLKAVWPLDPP
In short: as §1

ETS2 = biological target: T8, ETS2 (Homo sapiens, UniProt P15036 1-469); conditions: protein: recombinant; tags: N-terminal GST; dsDNA, one strand shown
T8 sequence: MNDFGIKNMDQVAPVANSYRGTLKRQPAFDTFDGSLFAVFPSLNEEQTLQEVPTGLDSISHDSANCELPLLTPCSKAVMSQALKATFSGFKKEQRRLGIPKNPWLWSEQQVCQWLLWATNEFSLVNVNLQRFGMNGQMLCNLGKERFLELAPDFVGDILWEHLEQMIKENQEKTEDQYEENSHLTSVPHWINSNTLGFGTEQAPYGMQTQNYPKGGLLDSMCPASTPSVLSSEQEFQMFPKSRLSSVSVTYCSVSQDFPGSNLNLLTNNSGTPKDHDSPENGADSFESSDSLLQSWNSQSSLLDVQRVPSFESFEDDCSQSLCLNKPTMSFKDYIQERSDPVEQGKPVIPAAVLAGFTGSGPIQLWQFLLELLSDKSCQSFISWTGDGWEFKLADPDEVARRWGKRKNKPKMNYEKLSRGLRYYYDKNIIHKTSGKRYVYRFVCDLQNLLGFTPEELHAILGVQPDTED
In short: as §1

SPDEF = biological target: T9, SPDEF (Homo sapiens, UniProt O95238 1-335); conditions: protein: recombinant; tags: N-terminal GST; dsDNA, one strand shown
T9 sequence: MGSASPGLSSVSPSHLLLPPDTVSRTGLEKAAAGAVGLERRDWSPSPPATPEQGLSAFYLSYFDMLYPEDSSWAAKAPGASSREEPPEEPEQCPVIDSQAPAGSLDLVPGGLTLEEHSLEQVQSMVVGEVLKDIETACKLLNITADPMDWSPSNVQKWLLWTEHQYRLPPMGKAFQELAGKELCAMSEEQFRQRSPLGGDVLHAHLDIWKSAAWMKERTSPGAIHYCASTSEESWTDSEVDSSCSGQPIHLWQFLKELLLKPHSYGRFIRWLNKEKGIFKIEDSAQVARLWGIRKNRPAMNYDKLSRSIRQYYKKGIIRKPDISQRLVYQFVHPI
In short: as §1

ETV7 = biological target: T10, ETV7 (Homo sapiens, UniProt Q9Y603 1-341); conditions: protein: recombinant; tags: N-terminal GST; dsDNA, one strand shown
T10 sequence: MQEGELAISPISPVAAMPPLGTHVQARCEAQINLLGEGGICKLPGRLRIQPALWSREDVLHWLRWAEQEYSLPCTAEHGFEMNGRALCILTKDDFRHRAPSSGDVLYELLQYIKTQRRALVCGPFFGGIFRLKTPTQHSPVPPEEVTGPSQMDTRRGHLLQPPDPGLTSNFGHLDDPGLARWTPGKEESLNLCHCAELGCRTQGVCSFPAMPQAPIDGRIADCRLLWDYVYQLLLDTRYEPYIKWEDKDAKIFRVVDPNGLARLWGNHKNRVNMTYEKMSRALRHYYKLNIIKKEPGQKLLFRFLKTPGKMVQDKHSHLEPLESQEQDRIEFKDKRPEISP
In short: as §1

ELF5 = biological target: T11, ELF5 (Homo sapiens, UniProt Q9UKW6-2 1-255); conditions: protein: recombinant; tags: N-terminal GST; dsDNA, one strand shown
T11 sequence: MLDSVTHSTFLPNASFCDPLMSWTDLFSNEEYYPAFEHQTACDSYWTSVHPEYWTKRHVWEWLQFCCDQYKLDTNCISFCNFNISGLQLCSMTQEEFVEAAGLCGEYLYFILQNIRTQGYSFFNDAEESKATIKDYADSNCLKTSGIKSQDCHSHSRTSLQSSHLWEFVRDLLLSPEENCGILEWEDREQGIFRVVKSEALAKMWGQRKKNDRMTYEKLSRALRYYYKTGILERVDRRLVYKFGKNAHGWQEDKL
In short: as §1

ETV3 = biological target: T12, ETV3 (Homo sapiens, UniProt P41162-2 1-143); conditions: protein: recombinant; tags: N-terminal GST; dsDNA, one strand shown
T12 sequence: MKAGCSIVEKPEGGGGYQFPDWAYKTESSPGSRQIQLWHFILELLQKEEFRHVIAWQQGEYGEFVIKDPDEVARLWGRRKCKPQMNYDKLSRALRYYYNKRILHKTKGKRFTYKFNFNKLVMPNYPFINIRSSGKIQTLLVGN
In short: as §1

ETV6 = ETV6 (Homo sapiens, UniProt P41212 1-452); conditions: protein: recombinant; tags: N-terminal GST; dsDNA, one strand shown
In short: as §1

ETV1, sequence (P50549 whole entry): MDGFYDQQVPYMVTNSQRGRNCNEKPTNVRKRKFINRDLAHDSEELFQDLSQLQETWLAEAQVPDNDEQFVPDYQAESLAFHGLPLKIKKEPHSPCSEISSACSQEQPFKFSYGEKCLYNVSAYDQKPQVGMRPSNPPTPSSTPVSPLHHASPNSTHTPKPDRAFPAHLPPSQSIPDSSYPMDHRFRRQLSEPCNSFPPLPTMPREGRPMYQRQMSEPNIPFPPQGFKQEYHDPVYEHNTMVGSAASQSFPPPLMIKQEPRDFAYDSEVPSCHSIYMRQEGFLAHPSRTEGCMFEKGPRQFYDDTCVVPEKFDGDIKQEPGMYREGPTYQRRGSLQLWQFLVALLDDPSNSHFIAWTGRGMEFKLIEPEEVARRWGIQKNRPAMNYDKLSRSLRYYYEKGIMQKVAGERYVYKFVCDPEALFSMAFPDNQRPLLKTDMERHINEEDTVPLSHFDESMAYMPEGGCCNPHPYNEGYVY
ETV6, sequence (P41212 whole entry): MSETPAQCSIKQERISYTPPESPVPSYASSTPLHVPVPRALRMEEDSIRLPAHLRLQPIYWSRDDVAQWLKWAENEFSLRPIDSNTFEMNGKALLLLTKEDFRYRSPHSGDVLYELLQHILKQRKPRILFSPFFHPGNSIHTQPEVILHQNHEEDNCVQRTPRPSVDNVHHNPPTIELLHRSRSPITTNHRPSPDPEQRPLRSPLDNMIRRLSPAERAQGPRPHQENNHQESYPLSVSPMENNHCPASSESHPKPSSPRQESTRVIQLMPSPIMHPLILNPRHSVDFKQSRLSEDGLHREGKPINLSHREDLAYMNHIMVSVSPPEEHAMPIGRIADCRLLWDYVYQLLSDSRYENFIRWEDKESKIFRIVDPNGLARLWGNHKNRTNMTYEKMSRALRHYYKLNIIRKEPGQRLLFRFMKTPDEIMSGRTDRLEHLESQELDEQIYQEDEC
ELF4, sequence (Q99607 whole entry): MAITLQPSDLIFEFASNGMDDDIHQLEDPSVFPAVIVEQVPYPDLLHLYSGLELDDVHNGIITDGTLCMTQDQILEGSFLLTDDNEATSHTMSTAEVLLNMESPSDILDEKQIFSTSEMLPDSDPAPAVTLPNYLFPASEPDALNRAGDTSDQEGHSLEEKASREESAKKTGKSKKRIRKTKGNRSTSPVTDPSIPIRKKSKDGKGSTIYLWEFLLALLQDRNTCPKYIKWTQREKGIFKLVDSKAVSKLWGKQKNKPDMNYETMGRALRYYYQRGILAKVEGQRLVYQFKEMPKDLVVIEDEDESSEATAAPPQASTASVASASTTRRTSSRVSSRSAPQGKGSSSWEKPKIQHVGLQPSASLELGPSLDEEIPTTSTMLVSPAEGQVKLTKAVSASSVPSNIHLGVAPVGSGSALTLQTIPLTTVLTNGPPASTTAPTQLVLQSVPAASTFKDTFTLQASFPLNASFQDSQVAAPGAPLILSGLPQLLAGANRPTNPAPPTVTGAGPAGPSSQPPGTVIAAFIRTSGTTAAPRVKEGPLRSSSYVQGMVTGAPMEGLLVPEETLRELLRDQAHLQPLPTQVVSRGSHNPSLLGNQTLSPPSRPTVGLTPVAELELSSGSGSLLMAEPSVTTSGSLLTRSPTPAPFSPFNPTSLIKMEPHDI
ETV5, sequence (P41161 whole entry): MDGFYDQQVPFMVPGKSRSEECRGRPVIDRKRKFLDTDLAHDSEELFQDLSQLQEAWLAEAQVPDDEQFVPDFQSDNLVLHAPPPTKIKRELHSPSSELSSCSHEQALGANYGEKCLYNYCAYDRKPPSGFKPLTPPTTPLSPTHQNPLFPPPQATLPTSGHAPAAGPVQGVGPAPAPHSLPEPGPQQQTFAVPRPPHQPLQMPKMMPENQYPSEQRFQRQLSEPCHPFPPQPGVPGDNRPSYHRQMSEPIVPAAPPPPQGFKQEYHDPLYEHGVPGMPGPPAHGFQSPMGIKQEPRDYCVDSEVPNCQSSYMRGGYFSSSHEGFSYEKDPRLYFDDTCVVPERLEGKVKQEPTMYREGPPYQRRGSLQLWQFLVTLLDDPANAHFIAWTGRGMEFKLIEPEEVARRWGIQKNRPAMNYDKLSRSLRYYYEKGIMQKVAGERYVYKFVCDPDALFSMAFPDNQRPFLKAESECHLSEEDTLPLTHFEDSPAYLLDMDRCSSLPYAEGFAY
HSF1, sequence (Q00613 whole entry): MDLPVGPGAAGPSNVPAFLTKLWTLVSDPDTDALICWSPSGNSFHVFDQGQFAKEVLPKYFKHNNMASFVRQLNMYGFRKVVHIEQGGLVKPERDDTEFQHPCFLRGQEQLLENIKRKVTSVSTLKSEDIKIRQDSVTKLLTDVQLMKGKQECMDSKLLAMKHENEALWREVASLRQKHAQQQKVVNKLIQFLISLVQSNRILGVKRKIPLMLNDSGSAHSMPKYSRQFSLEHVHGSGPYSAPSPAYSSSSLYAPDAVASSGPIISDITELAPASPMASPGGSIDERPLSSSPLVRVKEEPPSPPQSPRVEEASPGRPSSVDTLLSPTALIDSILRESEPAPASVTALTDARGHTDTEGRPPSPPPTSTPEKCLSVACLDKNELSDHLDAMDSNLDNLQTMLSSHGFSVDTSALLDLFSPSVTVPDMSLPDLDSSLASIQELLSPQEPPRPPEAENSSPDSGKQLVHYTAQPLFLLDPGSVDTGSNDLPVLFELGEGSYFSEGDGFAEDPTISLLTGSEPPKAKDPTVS
CRX, sequence (O43186 whole entry): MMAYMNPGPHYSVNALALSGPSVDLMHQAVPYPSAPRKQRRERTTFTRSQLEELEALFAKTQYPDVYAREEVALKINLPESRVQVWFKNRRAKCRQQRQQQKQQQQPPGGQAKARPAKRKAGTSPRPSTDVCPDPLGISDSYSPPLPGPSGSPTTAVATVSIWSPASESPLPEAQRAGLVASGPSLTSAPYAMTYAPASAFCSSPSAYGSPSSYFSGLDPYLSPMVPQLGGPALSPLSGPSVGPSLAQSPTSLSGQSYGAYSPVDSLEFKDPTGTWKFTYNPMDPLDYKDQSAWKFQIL

Sequence: AATTCC
- binding signal (FEV): 2.05 fold enrichment (6-mer frequency, TF over GST control)
- binding signal (ETV5): 2.1 fold enrichment (6-mer frequency, TF over GST control)
- binding signal (HSF1): 2.07 fold enrichment (6-mer frequency, TF over GST control)
- binding signal (SPIC): 1.93 fold enrichment (6-mer frequency, TF over GST control)
- binding signal (ELF4): 1.92 fold enrichment (6-mer frequency, TF over GST control)
- binding signal (ELK4): 1.55 fold enrichment (6-mer frequency, TF over GST control)
- binding signal (ETV2): 2.11 fold enrichment (6-mer frequency, TF over GST control)
- binding signal (ELF3): 1.7 fold enrichment (6-mer frequency, TF over GST control)
- binding signal (CRX): 2.04 fold enrichment (6-mer frequency, TF over GST control)
- binding signal (ETV1): 1.95 fold enrichment (6-mer frequency, TF over GST control)
- binding signal (ERF): 1.65 fold enrichment (6-mer frequency, TF over GST control)
- binding signal (ETV3L): 1.87 fold enrichment (6-mer frequency, TF over GST control)
- binding signal (ETS2): 1.86 fold enrichment (6-mer frequency, TF over GST control)
- binding signal (SPDEF): 1.98 fold enrichment (6-mer frequency, TF over GST control)
- binding signal (ETV7): 1.7 fold enrichment (6-mer frequency, TF over GST control)
- binding signal (ELF5): 2.39 fold enrichment (6-mer frequency, TF over GST control)
- binding signal (ETV3): 2.09 fold enrichment (6-mer frequency, TF over GST control)
- binding signal (ETV6): 1.97 fold enrichment (6-mer frequency, TF over GST control)
